# Compounds with a hit are over-represented: about 2.3% of the library has one in this group of screens.
# A549 tox: Nrf2 qHTS screen for inhibitors: counterscreen for cytotoxicity. Potency, µM (doses to about 46 µM), actives largely listed as inhibitors. A549 ARE-Fluc cells, CellTiter-Fluor viability, 18-24 h. hit rate 0.16% among 390,000
#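 A549 ARE-Fluc cells in 5% FBS OPTI-MEM, 5000 cells/well, rested 2 h then exposed to compounds in concentration-response for 18-24 h at 37 °C. Viability by CellTiter-Fluor fluorescence (Ex 405/Em 525) after 30 min; luciferase luminescence (BugLite, 15 min, RT) read afterwards.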
# miR-21 reporter: qHTS Assay for Modulators of miRNAs and/orActivators of miR-21; HeLa miR-21 FLuc reporter, luciferase, 48 h; Potency, µM (highest dose often 38.3 µM), most hits filed as activators; 340,000 tested, under 10 active; AID 2288, 2010;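 further: miR-21 action dims this reporter so a rising signal means less miR-21 action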
#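 Luminescence from a firefly luciferase reporter carrying a miR-21 binding site downstream, stably expressed under a CMV promoter in HeLa cells that make miR-21 endogenously, reports miRNA modulation after 48 h compound exposure up to approximately 40uM final.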
# Nrf2 block: Nrf2 qHTS screen for inhibitors. A549 ARE-Fluc reporter, luciferase luminescence, 18-24 h. Potency, µM (top dose mostly 46 µM), usual class: inhibitors. hit rate 2.1% among 360,000; further: nearly all actives have a fitted effect of over 60% in size
#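 Concentration-response testing used A549 ARE_Fluc cells at 5000 cells/well. Following an 18-24 h compound incubation, viability was read by fluorescence (Ex 405/Em 525) and luciferase output by luminescence.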
# Nrf2 ARE act: qHTS of Nrf2 Activators. Potency, µM (titrated, usually from 46.1 µM), most hits filed as activators. AID 624171, 2012. hit rate 0.31% among 410,000. AREc32 ARE-luciferase reporter (MCF7-derived line), luminescence, 24 h; further: nearly all actives have a fitted effect of over 65% in size
#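 AREc32 cells carrying an ARE-driven firefly luciferase, 1000 cells/well in OPTI-MEM with 5% FBS, dosed after overnight attachment and incubated 24 hr at 37 deg C. Steady-Glo luminescence read after 30 min at RT.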
# Mito fusion yeast: qHTS Assay for Small Molecule Inhibitors of Mitochondrial Division or Activators of Mitochondrial Fusion; S. cerevisiae fusion-defective mutant growth rescue, CellTiterGlo 48 h; AID 485298, 2010; Potency, µM (highest dose often 46.1 µM), most hits filed as activators; hit rate 0.23% among 320,000; further: nearly all actives have a fitted effect of over 45% in size
#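 Compounds are tested for their ability to restore growth of mitochondrial fusion-defective yeast strains at non-permissive 37C in YPEG medium over 48 hours. Viability is quantified by luciferase luminescence.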
# Numbers stand for hits; - = inactive; ? = inconclusive; . = not tested or not shown; [ ] = dose if it differs, or a comment. The call rests on the fitted dose curve; in most records, active means well fitted curve in the direction sought with a large enough effect; inconclusive means small, poorly fitted or top-dose-only effect, or another doubt; inactive means no such curve, though single readings can be large; an effect the other way counts as inactive or inconclusive.
SMILES,A549 tox,miR-21 reporter,Nrf2 block,Nrf2 ARE act,Mito fusion yeast
CCOc1ccc(S(=O)(=O)Nc2ccccc2C(=O)Nc2ccccc2N2CCOCC2)cc1,-[1.84 µM],-,-,-,-
O=C(CSc1ncccn1)Nc1ccc(Cl)c(S(=O)(=O)N2CCOCC2)c1,-,.,-,-,.
CC(C)CC(=O)Nc1nnc(S(=O)(=O)N(CC(C)C)c2ccccc2)s1,-,-,?,-,.
Cc1sc2ncnc(N3CCC(C(=O)N(C)CC(=O)Nc4ccccc4Cl)CC3)c2c1C,?,-,23µM,-,-
COc1ccc2cc3cc(C(=O)Nc4ccc5c(c4)OCCO5)oc3nc2c1,-,-,18µM,-,-
Cc1cc(C)n2nc(SCC(=O)Nc3ccc(F)c(F)c3F)nc2n1,-,.,15µM,-,-
Cc1cc(C)cc(NC(=S)NCc2cccs2)c1,?,-,23µM,-,-
CCNC(=S)N1CCN(c2nc(-c3ccc(F)cc3)cs2)CC1,-,-,18µM,-,-
Nc1ccc(-c2nc3ccccc3s2)cn1,-,-,?,-,-
N#Cc1ccsc1NC(=O)CSc1ncnc2ccccc12,-,-,?,13µM,-
Cn1c(N)c(C(=O)COC(=O)c2ccc3c(c2)OCCO3)c(=O)n(C)c1=O,-,-,-,-,-
CCOc1ccccc1CNC(=O)c1nc(-c2ccc(Cl)cc2)n2c1CCCCC2,-,-,23µM,-,.
COc1ccc(CCNC(=O)c2ccc3ccccc3n2)cc1OC,-,-,23µM,-,-
O=C1OCCC1Sc1nnc(-c2ccc(Cl)cc2Cl)o1 (stereo not drawn),-,-,9.2µM,-,-
COc1ccccc1NS(=O)(=O)c1ccc(C(=O)N2CCN(c3ccccc3)CC2)cc1,-,.,-,-,-
Cc1cc(C)n2nc(SCC(=O)Nc3ccccc3F)nc2n1,-,.,-,-,-
COc1cc(NC(=O)C2CCN(S(=O)(=O)c3c(C)noc3/C=C/c3cccs3)CC2)cc(OC)c1,-,-,-,-,.
C/C(=N\Nc1nccnc1Cl)c1ccc(Cl)c(Cl)c1,-,-,?,14µM,-
CCOc1ccc(NC(=O)NC(C)c2c(-n3cccc3)sc(C)c2C)cc1 (stereo not drawn),-,-,21µM,-,.
CCN1CCCc2cc(CN(CCN3CCOCC3)C(=O)Nc3ccc(C)c(C)c3)ccc21,?,-,-,-,-
CN1C(=O)Cc2cc(S(=O)(=O)CCC(=O)N3CCN(c4cccc(Cl)c4)CC3)ccc21,-,-,-,-,.
O=C1CN(C(=O)c2ccc(S(=O)(=O)N3CCCCC3)cc2)C(c2ccc(F)cc2)c2cc(Cl)ccc2N1 (stereo not drawn),-,-,-[9.27 µM],-,.
Cc1ccc2nc3c(cc(C(=O)NCC4CCCO4)c(=N)n3C(C)C)c(=O)n2c1 (stereo not drawn),?,-,-,-,.
C#CCCCCCCCCC(=O)NCCCC,-,-,-,-,-
Cc1cc(-c2ccc(S(=O)(=O)Nc3ccc(Cl)cc3C)cc2)on1,-,-,21µM,-,.
SMILES,A549 tox,miR-21 reporter,Nrf2 block,Nrf2 ARE act,Mito fusion yeast
CCOc1ccc(N(CC)S(=O)(=O)N2CCCC(C(=O)Nc3cc(Cl)ccc3OC)C2)cc1 (stereo not drawn),-,-,?,-,.
CC(C)Cn1c(N)c(C(=O)COC(=O)c2cccn2C)c(=O)n(C)c1=O,-,.,23µM,-,.
O=C(C1=C[C@H](C2CCCCC2)C[C@H](OCc2ccc(CO)cc2)O1)N1CCN(Cc2ccc3c(c2)OCO3)CC1,?,-,23µM,-,-
O=C(Nc1ccccc1N1CCOCC1)c1ccccc1NS(=O)(=O)c1ccc(F)c(F)c1,-,-,21µM,-,-
Cc1ccc(S(=O)(=O)N(C)c2ccc(C(=O)Nc3ccc(C)cn3)cc2)cc1,-,.,12µM,-,-
CCCN(CCC)c1cc(C)nc2nc(-c3ccc(C(C)(C)C)cc3)nn12,-,-,-,-,.
NC1=C(Cl)C(=O)c2ccccc2C1=O,?,.,16µM,-,.
CCOC(=O)c1c(-c2cccs2)csc1NC(=O)CN(CC)CC,?,-,18µM,-,-
COc1ccc(CCNC(=O)c2nc(-c3cccs3)no2)cc1OC,-,-,21µM,-,-
O=C(COC(=O)c1nc(Cl)c(Cl)c(Cl)c1Cl)c1ccc[nH]1,-,.,-,22µM,-
O=C(Cn1c(C(F)(F)F)nc2ccccc21)c1ccccc1,-,-,21µM,-,-
Cn1nnnc1SCCCNCc1cccc(OCc2ccccc2F)c1,-,-,?,-,.
Cc1cc(C)c(NC(=O)c2cc(S(=O)(=O)N3CCN(c4ccccc4F)CC3)ccc2F)c(C)c1,-,-,.,-,.
COc1ccccc1-c1ccc(/C=C2\C=CC(=O)O2)o1,-,-,-,16µM,-

# Source: PubChem (National Center for Advancing Translational Sciences (NCATS))
